Screening data as filed in PubChem.
Only some compounds are listed: those with a hit (about 1.4% of all), similar ones and a draw of the others.
RN4220 kill: S. aureus RN4220 growth inhibition; 330,000 compounds, 0.33% hits; OD600, 16 h; inhibition, % (concentration not given with the values); in the data active = inhibition above about 85%
PrPC surface inh: cell surface PrPC inhibition, primary TR-FRET screen; inhibition, % at 13.8 µM; TR-FRET read-out; 370,000 compounds, 0.43% hits; AID 720596; P04156; in the data active = inhibition above about 24%
Sa ugtP lethal: compounds lethal to S. aureus RN4220 ugtP deletion mutant; OD600 growth, 16 h; growth inhibition, % (concentration not given with the values); 330,000 compounds, 0.54% hits; AID 1259309; in the data active = growth inhibition above about 68%
SARS 3CLpro inh: SARS-CoV 3CLpro protease inhibition; 290,000 compounds, 0.14% hits; recombinant SARS-CoV 3CLpro, quenched FRET peptide cleavage; inhibition, % at 6 µM; P0C6X7; AID 1706; in the data active = inhibition above about 12%
BJeLR lethal: kills HRASV12-expressing BJeLR cells; AID 1554; BJeLR (HRASV12) viability, CellTiter-Glo ATP luminescence, 48 h; 300,000 compounds, 0.17% hits; inhibition, % (test concentration not listed); in the data active = inhibition above about 50%
DUSP3 inh: DUSP3 (human) phosphatase inhibition. P51452. recombinant VHR phosphatase, pNPP absorbance. inhibition, % at 13.3 µM. 290,000 compounds, 0.52% hits; in the data active = inhibition above about 50%
Target sequence (P51452 whole entry, looked up): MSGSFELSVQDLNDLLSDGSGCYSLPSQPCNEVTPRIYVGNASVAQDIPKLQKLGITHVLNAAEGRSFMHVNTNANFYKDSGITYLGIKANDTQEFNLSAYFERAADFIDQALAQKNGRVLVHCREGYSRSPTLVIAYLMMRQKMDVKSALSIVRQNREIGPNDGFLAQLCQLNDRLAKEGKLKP
Hits are given with their value; ! = repeats disagree.

What do the screens show for `CN(C)C=C1Oc2ccc3ccccc3c2C1=O`?
RN4220 kill: inactive; Sa ugtP lethal: inactive

What do the screens show for `O=c1[nH]c2ccccc2nc1C=Cc1ccc(O)cc1`?
RN4220 kill: inactive; Sa ugtP lethal: inactive

Results for COC(=O)CN1C(=O)C2C(C3CC3)N3C(=O)CN(Cc4ccccn4)C(=O)[C@@]3(Cc3ccccc3)C2C1=O (some centres undefined) ?
RN4220 kill: inactive; Sa ugtP lethal: inactive

What do the screens show for `CN1CCN(c2c(F)cc3c(=O)c(C(=O)O)cn4c3c2OCN4C)CC1`?
RN4220 kill: 99; PrPC surface inh: inactive; Sa ugtP lethal: 99; SARS 3CLpro inh: inactive; BJeLR lethal: inactive; DUSP3 inh: inactive

How did O=C(CS(=O)c1ccc(C(F)(F)F)cc1[N+](=O)[O-])Oc1ccc(Cl)cc1 (centres undefined) do in these assays?
RN4220 kill: inactive; PrPC surface inh: inactive; Sa ugtP lethal: inactive; SARS 3CLpro inh: inactive; BJeLR lethal: inactive; DUSP3 inh: 51.2

What do the screens show for `Cc1ccc(C=NNc2ccnc3cc(Cl)ccc23)c(C)c1`?
RN4220 kill: 99; Sa ugtP lethal: 101

Results for CC1=C(C(=O)Nc2cc(C(=O)N(C)Cc3ccccc3)ccc2C)SCCO1 ?
RN4220 kill: inactive; PrPC surface inh: inactive; Sa ugtP lethal: inactive; SARS 3CLpro inh: inactive; BJeLR lethal: inactive; DUSP3 inh: 52.5

How did CN(C)c1ccc(/C=C/c2ccc3c4ccccc4ccc3[n+]2-c2ccccc2)cc1 do in these assays?
RN4220 kill: 98; PrPC surface inh: inactive; Sa ugtP lethal: 98; SARS 3CLpro inh: inactive; DUSP3 inh: inactive

What do the screens show for `NC(=O)C1CC2(CC(c3cccc(NC(=O)CC(c4ccccc4)c4ccccc4)c3)=NO2)CN1C(=O)C1CCC(=O)N1` (centres undefined)?
RN4220 kill: inactive; Sa ugtP lethal: inactive

Results for O=c1[nH]c(=O)n([C@H]2C[C@H](O)[C@@H](CO)O2)cc1I ?
PrPC surface inh: inactive

Results for O=C1C2C3C=CC(CC3)C2C(=O)N1c1ccccc1 (centres undefined) ?
RN4220 kill: inactive; PrPC surface inh: inactive; Sa ugtP lethal: inactive; SARS 3CLpro inh: inactive; BJeLR lethal: inactive; DUSP3 inh: inactive

What do the screens show for `Cn1c(=O)c(C(=O)NC2CCCCCC2)c(O)c2ccccc21`?
RN4220 kill: inactive; PrPC surface inh: inactive; Sa ugtP lethal: inactive; SARS 3CLpro inh: inactive; BJeLR lethal: inactive; DUSP3 inh: 60

What do the screens show for `CCC1(C)Cc2ccccc2C(=CC(=O)N2CCCCC2)N1` (centres undefined)?
RN4220 kill: inactive; Sa ugtP lethal: inactive

Results for COc1ccc(-[n+]2c(-c3ccccc3)cc(-c3ccc(C)cc3)cc2-c2ccccc2)cc1 ?
PrPC surface inh: 29; SARS 3CLpro inh: inactive; BJeLR lethal: 72; DUSP3 inh: inactive

Results for CCC1Oc2ccc(C)cc2N(CC(=O)NCCCN2CCCCC2C)C1=O (centres undefined) ?
PrPC surface inh: inactive; SARS 3CLpro inh: inactive; BJeLR lethal: inactive; DUSP3 inh: 58

Results for CCOC(=O)N=Nc1c2ccccc2c2nc3no[nH]c3nc12 ?
RN4220 kill: 100; PrPC surface inh: inactive; Sa ugtP lethal: 100; SARS 3CLpro inh: inactive; BJeLR lethal: 54; DUSP3 inh: inactive

Results for CC[C@]1(O)CC2CN(CCc3c([nH]c4ccccc34)[C@@](C(=O)OC)(c3cc4c(cc3OC)N(C=O)C3[C@@](O)(C(=O)OC)C(OC(C)=O)[C@]5(CC)C=CCN6CC[C@]43C65)C2)C1 (some centres undefined) ?
RN4220 kill: inactive; Sa ugtP lethal: inactive

Results for Cc1cc(-c2nn(-c3ccccc3F)cc2CN2CCCC(O)C2)c(C)s1 (centres undefined) ?
RN4220 kill: inactive; PrPC surface inh: inactive; Sa ugtP lethal: inactive; SARS 3CLpro inh: inactive; BJeLR lethal: inactive; DUSP3 inh: 53.3

How did CCOC1=NC(C(=O)O)c2ccccc2C(=C(C)Cl)N1 (centres undefined) do in these assays?
RN4220 kill: inactive; Sa ugtP lethal: inactive

How did C#CCOCCOCCOCCNc1nc(N2CCN(C(=O)C(C(C)CC)n3cc(C(N)CO)nn3)CC2)nc(N2CCN(C(=O)C(C(C)CC)n3cc(C(N)CC(C)C)nn3)CC2)n1 (centres undefined) do in these assays?
RN4220 kill: inactive; Sa ugtP lethal: inactive

How did C#CCOCCOCCOCCNc1nc(N2CCN(C(=O)C(CCC(=O)O)n3cc(C(N)CC(C)C)nn3)CC2)nc(N2CCN(C(=O)C(Cc3cc4ccccc4[nH]3)n3cc(C(N)CC(C)C)nn3)CC2)n1 (centres undefined) do in these assays?
RN4220 kill: inactive; Sa ugtP lethal: inactive

How did O=C(N/N=C/c1cc2ccccc2nc1Cl)/C(=C/c1cccs1)NC(=O)c1ccccc1 do in these assays?
PrPC surface inh: inactive; SARS 3CLpro inh: inactive; BJeLR lethal: inactive; DUSP3 inh: 52

What do the screens show for `Cc1ccc(-c2csc(NCCn3c(-c4ccncc4)nc4cc(C(F)(F)F)ccc43)n2)cc1`?
RN4220 kill: 94; PrPC surface inh: inactive; Sa ugtP lethal: inactive

How did CCCOc1ccc(/C(O)=C2/C(=O)C(=O)N(CCOC)C2c2cccnc2)cc1 (centres undefined) do in these assays?
RN4220 kill: inactive; PrPC surface inh: inactive; Sa ugtP lethal: inactive; SARS 3CLpro inh: inactive; BJeLR lethal: inactive; DUSP3 inh: inactive

Results for Cc1c(C(=O)N2CCCCC2)c(S(=O)(=O)N(C)Cc2ccccc2)c(C)n1C ?
RN4220 kill: inactive; PrPC surface inh: inactive; Sa ugtP lethal: inactive; SARS 3CLpro inh: inactive; BJeLR lethal: inactive; DUSP3 inh: 54

Results for COc1cc2c(c(OC)c1OC)-c1ccc(OC)c(=O)cc1C(NC(C)=O)CC2 (centres undefined) ?
RN4220 kill: inactive; PrPC surface inh: inactive; Sa ugtP lethal: inactive; SARS 3CLpro inh: inactive; BJeLR lethal: inactive; DUSP3 inh: inactive

How did CCCCCCC(=O)NNC(=O)c1c(O)c2ccccc2n(CCC)c1=O do in these assays?
RN4220 kill: inactive; PrPC surface inh: inactive; Sa ugtP lethal: inactive; SARS 3CLpro inh: inactive; BJeLR lethal: inactive; DUSP3 inh: inactive

How did O=C(NCCNC(=O)c1cc(OCC(F)(F)F)ccc1OCC(F)(F)F)Nc1cccc(C(F)(F)F)c1 do in these assays?
RN4220 kill: inactive; PrPC surface inh: inactive; Sa ugtP lethal: inactive; SARS 3CLpro inh: 16; BJeLR lethal: inactive; DUSP3 inh: inactive

How did O=C(COC(=O)C12CC3CC(CC(C3)C1)C2)Nc1nccs1 do in these assays?
RN4220 kill: inactive; PrPC surface inh: inactive; Sa ugtP lethal: inactive; SARS 3CLpro inh: inactive; BJeLR lethal: inactive; DUSP3 inh: 52.0

Results for CCCOC(=O)c1ccc(-[n+]2c(-c3ccccc3)cc(-c3ccccc3)cc2-c2ccccc2)cc1 ?
RN4220 kill: 101; PrPC surface inh: inactive; Sa ugtP lethal: 100; BJeLR lethal: inactive

Results for COC(=O)C1=C(c2ccc(-c3ccccc3)c(F)c2)CC2CCC1N2C(=O)NC1Cc2ccccc2C1 (centres undefined) ?
RN4220 kill: inactive; Sa ugtP lethal: inactive

What do the screens show for `CC(NC(=O)c1[nH]cnc1C(=O)Nc1ccc(CNC(=O)OC(C)(C)C)cc1)C(=O)OC(C)(C)C` (centres undefined)?
RN4220 kill: inactive; Sa ugtP lethal: inactive

How did CN(CC(=O)Nc1cccc(F)c1)CC(=O)Nc1cc(S(=O)(=O)N2CCOCC2)ccc1Cl do in these assays?
RN4220 kill: inactive; PrPC surface inh: inactive; Sa ugtP lethal: inactive

What do the screens show for `O=C(NC1CCCCC1)C(c1ccco1)N(Cc1cccs1)C(=O)Cn1nnc2ccccc21` (centres undefined)?
RN4220 kill: inactive; PrPC surface inh: inactive; Sa ugtP lethal: inactive; SARS 3CLpro inh: inactive; DUSP3 inh: inactive
